# A549 viability: Nrf2 qHTS screen for inhibitors: counterscreen for cytotoxicity | A549 ARE-Fluc cells, CellTiter-Fluor viability, 18-24 h | Potency, µM (highest dose often 46 µM), most hits filed as inhibitors | 0.16% of 390,000 active
#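 Cytotoxicity counterscreen: CellTiter-Fluor fluorescence was measured in A549 ARE_Fluc cells after 18-24 h of compound exposure in a concentration series. The subsequent BugLite luminescent read reports ARE-luciferase activity.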
# KB-V1 cytotox: qHTS assay for MDR1-selective chemotherapeutics: Primary screen using the drug-selected MDR subline cells KB-V1 | AID 1347076, 2019 | Potency, µM (doses to about 46.1 µM), actives largely listed as cytotoxic | 3.4% of 400,000 active | KB-V1 MDR cells viability, CellTiter-Glo, 72 h; also: nearly all actives have a fitted effect of over 60% in size
#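 Cytotoxicity via CellTiter-Glo luminescence after 72 h compound exposure at 37 degrees C. Cells: drug-selected KB-V1 line, DMEM phenol-red free plus 10% FBS. Compounds tested at multiple concentrations; normalized data fitted to concentration-effect curves.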
# Giardia killer: Small Molecules that selectively kill Giardia lamblia: qHTS; activity change, % at 7.66 µM, hits read low; AID 540267, 2011; 0.15% of 340,000 active; Giardia lamblia trophozoite viability; in the data active = activity change below about -80%; inconclusive = between about -30% and that limit;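 also: parasites exposed to compound for two days anaerobically before the ATP read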
#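 Anaerobic 48 hrs incubation at 37 deg C of 100 trophozoites/well with test compounds; ATPLite 1-Step luminescence, 15-30 min RT, reports cellular ATP as viability.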
# PI4K2A block: qHTS for small molecular inhibitors of PI4K2A; Phosphatidylinositol 4-kinase type 2-alpha (Homo sapiens), Q9BTU6; purified PI4K2A, ADP-Glo luminescence, 1 h; active compounds read low; activity change, negative = inhibition, % at 76.9 µM; 0.13% of 420,000 active; in the data active = activity change below about -50%; inconclusive = mostly about -30% to -49%
# Target sequence (Q9BTU6 whole entry, looked up): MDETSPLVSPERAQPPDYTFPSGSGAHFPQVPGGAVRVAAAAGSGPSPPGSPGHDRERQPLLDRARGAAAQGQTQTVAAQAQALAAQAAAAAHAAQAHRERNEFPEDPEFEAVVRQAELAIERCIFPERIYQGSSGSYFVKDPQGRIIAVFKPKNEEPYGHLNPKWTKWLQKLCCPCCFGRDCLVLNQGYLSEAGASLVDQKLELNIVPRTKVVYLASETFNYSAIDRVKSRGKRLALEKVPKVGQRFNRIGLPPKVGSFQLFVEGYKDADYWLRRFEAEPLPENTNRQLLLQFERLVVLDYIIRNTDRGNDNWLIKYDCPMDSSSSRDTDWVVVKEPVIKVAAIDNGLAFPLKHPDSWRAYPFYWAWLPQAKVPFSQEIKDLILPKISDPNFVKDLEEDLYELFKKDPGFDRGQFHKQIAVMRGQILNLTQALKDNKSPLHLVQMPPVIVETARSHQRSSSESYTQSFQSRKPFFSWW
#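 ADP-Glo luminescence measured ADP generated by PI4K2A enzyme (4 ug/mL before mixing) with 1.2 mM PI substrate (pre-mix) and 300 microM ATP (pre-mix). Tris pH7.5 buffer with MgCl2, Triton X-100; 1 h reaction at ambient temperature.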
# KB-3-1 cytotox: qHTS assay for MDR1-selective chemotherapeutics: Primary screen using the parental adenocarcinoma cell KB-3-1 | KB-3-1 viability, CellTiter-Glo ATP luminescence, 72 h | Potency, µM (titrated, usually from 46.1 µM), most hits filed as cytotoxic | 1.4% of 400,000 active | AID 1347075, 2019; also: nearly all actives have a fitted effect of over 60% in size
#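 Cytotoxicity measured as CellTiter-Glo luminescence after 72 h at 37 C. Compound titrations were pinned onto drug-naive KB-3-1 parental adenocarcinoma cells grown in DMEM with 10% FBS, and normalized data fitted to concentration-response curves.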
# Nrf2 inh: Nrf2 qHTS screen for inhibitors; A549 ARE-Fluc reporter, luciferase luminescence, 18-24 h; Potency, µM (doses to about 46 µM), most hits filed as inhibitors; 2.1% of 360,000 active; also: nearly all actives have a fitted effect of over 60% in size
#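 A549 ARE_Fluc cells, 5000/well, 5% FBS OPTI-MEM; compounds in dose-response, 18-24 h at 37 °C/5% CO2; CellTiter-Fluor viability read (Ex 405/Em 525), then BugLite luciferase luminescence = Nrf2 activity.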
# Hits are given with their value; – = inactive; ? = inconclusive; · = not tested or not shown. Rows were chosen to be rich in hits. Some 5.7% of all compounds tested hit in one or more screens of this group. Unless noted, calls follow the shape of the dose curve; as a rule, active = well fitted curve in the direction sought with a large enough effect; inconclusive = small, poorly fitted or top-dose-only effect, or another doubt; inactive = no such curve, though single readings can be large; an effect the other way counts as inactive or inconclusive.
SMILES,A549 viability,KB-V1 cytotox,Giardia killer,PI4K2A block,KB-3-1 cytotox,Nrf2 inh
COC(=O)[C@]12C[C@H](CC(=O)N3CCSCC3)C(=O)N(CCC3=CCCCC3)C1=C[C@H](C1CCCC1)O[C@@H]2C,·,·,·,–,·,·
CCOc1ccccc1CN1CCC(Oc2ccc(C(=O)NCc3ccccn3)cc2)CC1,–,–,–,–,?,?
CCC1CN(C(=O)Nc2cccc3c2CCCC3)c2cc(C)ccc2O1 (stereo not given),–,·,·,–,·,?
O=C1c2ccccc2C(=O)N1CCc1csc(NNc2nc(CCN3C(=O)c4ccccc4C3=O)cs2)n1,–,–,–,–,–,–
O=C(CN(C(=O)Cn1nnc(-c2ccccc2F)n1)c1cccc2c1CCCC2)NCc1ccccc1,–,10µM,–,–,–,?
COC(=O)c1ccc(NC(=O)c2nc(SCc3ccccc3F)ncc2Cl)cc1,·,–,·,·,–,·
Cc1nc(-c2cccc(NC(=O)c3ccc(-n4cccn4)cc3)c2)cs1,–,?,–,–,–,15µM
COc1ccc(NCc2nc3ccccc3n2CCOc2ccccc2)cc1,–,2.31µM,–,–,?,–
COc1cc(OC)c(OC)cc1/C=C/c1ccc2ccccc2[n+]1C,·,–,·,·,13µM,·
COc1cccc(-c2csc(N3CCN(C(=S)Nc4cccc(Cl)c4)CC3)n2)c1,–,?,–,–,–,18.4µM
CCOC(=O)C1=CCN(S(=O)(=O)c2cccc(Cl)c2)C1c1cccc(C)c1 (stereo not given),·,–,·,–,–,·
COc1cc(Cl)c(C)cc1NC(=O)C1CCCN(c2ncnc3onc(-c4ccc(F)cc4)c23)C1 (stereo not given),–,?,·,–,–,–
CCOc1ccc(/C=N/NC(=O)c2c(C)n(C)c3ccc(OC)cc23)cc1,–,13µM,–,–,8.2µM,–
Cc1cccc2cc(CN(C(=S)NCC(C)C)C3CCCC3)c(=O)[nH]c12,–,?,–,–,–,–
CCCCN(C)S(=O)(=O)c1ccc2[nH]c(=O)oc2c1,·,·,·,–,·,·
CC(=O)Nc1ccc(NC(=O)c2nc(SCc3ccccc3F)ncc2Cl)cc1,·,–,·,·,?,·
Cc1cc(O)c(C(C)C)cc1NC(=O)Nc1ccc([N+](=O)[O-])cc1,–,–,–,–,–,?
O=C(Nc1cccc(Br)c1)c1ccccc1-c1ccccc1,–,?,–,–,–,–
O=C(C1CCN(S(=O)(=O)N2CCC3(CC2)OCCO3)CC1)N1CCc2ccccc2C1,–,9.2µM,–,–,–,–
Nc1nc(CCl)nc(Nc2ccc3ccccc3c2)n1,–,23µM,–,–,?,–
CCCCCCCCN1C(=O)[C@@H](CC(=O)NCC2CCCCC2)C[C@@]2(C(=O)OC)C1=C[C@H](COCc1ccccc1)O[C@@H]2C,·,·,·,–,·,·
CCOc1ccc(NC2=CC(=O)C(=O)c3ccccc32)cc1,?,4.11µM,–,?,6.51µM,?
COc1nc(Nc2ccc(OC)c(Cl)c2)nc(OC)n1,–,18µM,–,–,?,–
COc1cc(N(C)C)ccc1/C=C1\C=Cc2ccccc21,·,–,·,·,–,·
CCOC(=O)N1CCc2c(sc3c2c(=O)n(CCc2ccccc2)c(=O)n3Cc2cc(C)ccc2C)C1,–,·,·,–,·,–
CN(CC(=O)Nc1cccc(F)c1)CC(=O)Nc1cccc(S(=O)(=O)N2CCCCC2)c1,–,–,–,–,–,?
O=C(COc1ccccc1F)Nc1ccccc1OCc1cc(=O)n2ccccc2n1,–,·,·,–,·,·
COc1ccc(NC(=O)Cc2ccc(Cl)cc2)cc1NC(=O)c1ccco1,–,7.3µM,–,–,–,?
C[C@@H](c1ncncc1F)C(O)(Cn1cncn1)c1ccc(F)cc1F (stereo not given in full),·,·,·,–,·,·
CCC(C)[C@H](NC(=O)N1CCN(c2cccc(C(F)(F)F)c2)CC1)C(=O)OC (stereo not given in full),–,–,–,–,–,18.4µM
